In PubChem BioAssay:
Active and inactive are the calls of the source.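 How the source made its calls: active means NADPH fluorescence slope more negative than the mean of all samples by about 3 SD, 99.7% confidence; inactive means the rest.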

target: Voltage-gated potassium channel subunit beta-2 (Rattus norvegicus) (UniProt P62483); assay: KvBeta positive modulators, primary screen, biochemical, NADPH fluorescence (AID 623); details: Recombinant KvBeta, NADPH fluorescence decrease slope, 10 min; at 10 µM; hits give low values;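 further: fluorescence intensity change per second fitted from 20 to 320 s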
Sequence (P62483 whole entry, looked up): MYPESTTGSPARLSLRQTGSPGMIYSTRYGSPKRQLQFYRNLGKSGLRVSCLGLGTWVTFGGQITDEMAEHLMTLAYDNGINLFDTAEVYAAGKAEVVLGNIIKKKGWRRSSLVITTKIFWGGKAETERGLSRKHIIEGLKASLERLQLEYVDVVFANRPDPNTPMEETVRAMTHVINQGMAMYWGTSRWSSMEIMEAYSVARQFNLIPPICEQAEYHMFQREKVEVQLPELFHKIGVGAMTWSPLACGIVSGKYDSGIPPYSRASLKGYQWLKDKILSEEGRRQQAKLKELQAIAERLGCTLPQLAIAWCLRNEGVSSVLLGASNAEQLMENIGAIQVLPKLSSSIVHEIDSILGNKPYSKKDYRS

NADPH fluorescence slope, inactive:
Cc1ccc2c(CC(=O)OCc3csc(C)n3)coc2c1 2.3e-05
O=C(Nc1ccccc1)c1cnc2n(c1=O)CCS2 -3.2e-05
Cc1cccc(C2c3c(n(C)c(=O)n(C)c3=O)N=C3c4ccccc4C(=O)C32)c1 (stereo not given) 2.2e-05
CC1CC(C)CN(CCCNC(=O)c2ccc3c(c2)NC(=O)C(N2CCCCC2)S3)C1 (stereo not given) 6.4e-06
O=C(Nc1cccnc1)c1noc2c1CCCCC2 -1.6e-05
O=C(OCc1nnc(-c2ccc(Cl)cc2)o1)c1ccc(=O)n(Cc2ccccc2)n1 -5e-05
CC1CCN(C(=O)CSc2nc3ccccc3[nH]2)CC1 -9.6e-06
O=C(Nc1ccc2snnc2c1)N1CCSCC1 -1.5e-05
Cc1cccc(NS(=O)(=O)c2cc(C(=O)OCC(=O)Nc3cc(C)on3)ccc2C)c1 -3.2e-05
COc1ccc(-c2nc3c(c(SCC(=O)N4CCOCC4)n2)COC(C)(C)C3)cc1 1.1e-05
CNS(=O)(=O)c1cccc(C(=O)OCC(=O)c2cc(C)n(-c3ccc4c(c3)OCO4)c2C)c1 -4.7e-05
Cc1nc(CCNS(=O)(=O)c2cccs2)cs1 2.6e-05
O=C(O)CCc1ccc(-c2ccc(F)cc2)n1CC(=O)O -0.000309
CCOc1ccccc1N(CC(=O)N1CCOCC1)S(=O)(=O)c1ccccc1 -3e-06
Cc1onc(-c2ccccc2)c1C(=O)Nc1sc2c(c1C(N)=O)CCC2 -1.9e-05
